High-throughput results (PubChem)
TDP1 cell CPT – DT40-hTDP1 cell growth loss with CPT. chicken DT40 Tdp1-/-;hTDP1 cells + 20 nM CPT, ATP luminescence, 48 h. Potency, µM (highest dose often 46.2 µM), inactives show at the top dose activity change, negative = growth inhibition, hits mostly inhibitors. 12% of 420,000 active. AID 686979; further: nearly all actives have a fitted effect of over 55% in size
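Chicken DT40 Tdp1-/- cells stably complemented with human TDP1 were seeded at 400 cells/well in medium containing 20 nM camptothecin, exposed to pin-transferred compounds, and grown at 37 °C for at least 48 hr. Viability was read as ATP luminescence.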
HT1080-NT tox – kills 2HG-producing HT-1080-NT fibrosarcoma cells; HT-1080-NT fibrosarcoma viability, CellTiter-Glo ATP luminescence, 48 h; Potency, µM (titrated, usually from 46.1 µM), without a hit: at the top dose activity, negative = less viability, hits mostly cytotoxic; 1.6% of 360,000 active; AID 686970;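 further: NT is the 2HG producing partner of a matched IDH1 knockdown line; 0% = DMSO-treated cells and -100% = media-only wells without cells; nearly all actives have a fitted effect of over 55% in size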
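HT-1080-NT; 750 cells/well; 5% FBS RPMI; 48 h compound, 37 degrees C; CellTiter-Glo luminescence; curve fitting and curve-class assignment.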
HT1080 IDH1KD tx – kills HT-1080 cells with IDH1 knockdown; 2% of 360,000 active; Potency, µM (series often up to 46.1 µM), inactives show at the top dose activity, negative = toxicity, usual class: cytotoxic; HT-1080 IDH1 knockdown viability, ATP luminescence, 48 h; AID 686971;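 further: 0% = DMSO wells and -100% = cell-free medium wells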
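% activity derives from luminescence (CellTiter-Glo), normalised to DMSO and no-cell wells. HT-1080-IDH1KD cells, 750/well, had 48 h compound exposure at 37 °C.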
KB-V1 cytotox – KB-V1 MDR subline cytotoxicity. KB-V1 MDR cells viability, CellTiter-Glo, 72 h. Potency, µM (titrated, usually from 46.1 µM), hits mostly cytotoxic. 3.4% of 400,000 active; further: nearly all actives have a fitted effect of over 60% in size
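Potencies derive from concentration-effect curves fitted to normalized luminescence (CellTiter-Glo) of KB-V1 cells treated for 72 h at 37 degrees C in phenol-red-free DMEM containing 10% FBS.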
DT40 TDP1 no CPT – qHTS for Inhibitors of human tyrosyl-DNA phosphodiesterase 1 (TDP1): qHTS in cells in absence of CPT | AID 686978, 2013 | DT40 Tdp1-/- hTDP1 cells, no CPT, ATP luminescence, 48 h | 15% of 420,000 active | Potency, µM (highest dose often 46.2 µM), for inactives: at the highest dose activity change, negative = growth inhibition, hits mostly inhibitors; further: nearly all actives have a fitted effect of over 55% in size
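Growth of hTDP1-complemented DT40 Tdp1-knockout cells is measured by ATP luminescence after at least 48 hr compound exposure at 37 °C, with DMSO substituting for the 20 nM CPT used in the parallel screen.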
KB-3-1 cytotox – KB-3-1 parental cell cytotoxicity; KB-3-1 viability, CellTiter-Glo ATP luminescence, 72 h; Potency, µM (highest dose often 46.1 µM), most hits filed as cytotoxic; 1.4% of 400,000 active; further: nearly all actives have a fitted effect of over 60% in size
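Here the drug-naive KB-3-1 line serves as comparator for MDR sub-line selectivity; cells received compound titrations, 72 h at 37 °C, then CellTiter-Glo readout.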
Starred values were filed as active, the others as inactive. A selection: hits, their analogues and other compounds. The true share with any hit is near 19%. The call rests on the fitted dose curve; in most records, active means well fitted curve in the direction sought with a large enough effect; inconclusive means small, poorly fitted or top-dose-only effect, or another doubt; inactive means no such curve, though single readings can be large; an effect the other way counts as inactive or inconclusive. Unless noted, on the % scale 0 is the no-effect control and ±100 the full control effect; potency means the concentration at half of the fitted maximal effect.

For COc1cccc(NC(=O)CN(C)C(=O)CN2C(=O)c3ccc([N+](=O)[O-])cc3C2=O)c1 the results were TDP1 cell CPT 19.6%, HT1080-NT tox 7.7%, HT1080 IDH1KD tx 1.2%, KB-V1 cytotox inactive, DT40 TDP1 no CPT -15.6% and KB-3-1 cytotox inactive.
For COc1ccc(S(=O)(=O)N2CCOCC2)cc1C(=O)N(C)CCOc1ccc(Cl)cc1 the results were TDP1 cell CPT inconclusive, HT1080-NT tox -10.9%, HT1080 IDH1KD tx -0.3%, KB-V1 cytotox inconclusive, DT40 TDP1 no CPT 16.4µM* and KB-3-1 cytotox inactive.
Screening Cc1ccc(NC(=O)CSc2nn(-c3ccccc3)c(=S)s2)cc1S(=O)(=O)N(C)C returned TDP1 cell CPT 5.17µM*, HT1080-NT tox -15.1%, HT1080 IDH1KD tx inconclusive, KB-V1 cytotox 6.51µM*, DT40 TDP1 no CPT 5.17µM* and KB-3-1 cytotox inconclusive.
For CCCCc1nc2cc(C(=O)N3CCCC(OCCC)C3)ccc2o1 (centres undefined) the results were TDP1 cell CPT inconclusive, HT1080-NT tox -1.1%, HT1080 IDH1KD tx 0.1%, KB-V1 cytotox inactive, DT40 TDP1 no CPT -27.1% and KB-3-1 cytotox inactive.
For S=C(NCc1ccccc1)N1CCN(Cc2ccc3c(c2)OCO3)CC1 the results were TDP1 cell CPT -3.5%, HT1080-NT tox -0.1%, HT1080 IDH1KD tx -10.9%, KB-V1 cytotox inactive, DT40 TDP1 no CPT inconclusive and KB-3-1 cytotox inactive.
`CC[C@]12c3[nH]c4cc(-c5ccco5)ccc4c3CCN1C(=O)[C@@H](CC(=O)NCCCOC)C[C@@H]2C(=O)N1CCN(C(=O)C2CC2)CC1` gave TDP1 cell CPT inconclusive, HT1080-NT tox 3.3%, HT1080 IDH1KD tx 5.4%, KB-V1 cytotox inactive, DT40 TDP1 no CPT inconclusive and KB-3-1 cytotox inactive.
CC1(C(=O)NS(=O)(=O)c2cccc(OC(F)F)c2)CCN1C(=O)c1ccccc1CCc1ccccc1 (centres undefined) was read as TDP1 cell CPT inconclusive, HT1080-NT tox -6.4%, HT1080 IDH1KD tx -12.1%, KB-V1 cytotox inactive, DT40 TDP1 no CPT inconclusive and KB-3-1 cytotox inactive.
For CSc1nnc(CNS(=O)(=O)c2ccc(F)cc2F)n1-c1ccccc1C the results were TDP1 cell CPT inconclusive and DT40 TDP1 no CPT -12.8%.
CCOc1ccc(S(=O)(=O)Nc2cc(C)ccn2)c2ccccc12 was read as TDP1 cell CPT inconclusive, HT1080-NT tox 1.7%, HT1080 IDH1KD tx -5.6%, KB-V1 cytotox 18.4µM*, DT40 TDP1 no CPT inconclusive and KB-3-1 cytotox inconclusive.
For c1coc(CNc2ncnc3sc4c(c23)CCCCC4)c1 the results were TDP1 cell CPT inconclusive, HT1080-NT tox -6.9%, HT1080 IDH1KD tx -24.0%, KB-V1 cytotox inconclusive, DT40 TDP1 no CPT inconclusive and KB-3-1 cytotox inactive.
Screening CN1CCC(OC(=O)C(Oc2ccc(Cl)cc2)Oc2ccc(Cl)cc2)CC1 returned TDP1 cell CPT 1.3% and DT40 TDP1 no CPT -3.7%.
`O=C(Nc1ccc(F)cc1)N(CCCN1CCOCC1)Cc1cc2cc3c(cc2[nH]c1=O)OCCO3` gave TDP1 cell CPT 8.2µM*, HT1080-NT tox -15.2%, HT1080 IDH1KD tx -8.0%, KB-V1 cytotox inactive, DT40 TDP1 no CPT inconclusive and KB-3-1 cytotox inconclusive.
Screening CCNC(=O)C1(C)CCN1C(=O)CCc1cccc(Cl)c1 (centres undefined) returned TDP1 cell CPT -34.5%, HT1080-NT tox -3.4%, HT1080 IDH1KD tx -0.9%, KB-V1 cytotox inactive, DT40 TDP1 no CPT -27.5% and KB-3-1 cytotox inconclusive.
CCN(CC(=O)Nc1c(F)cccc1F)C(=O)CNC(=O)c1ccc(Br)o1 was read as TDP1 cell CPT -10.8%, HT1080-NT tox -4.3%, HT1080 IDH1KD tx 0.2%, KB-V1 cytotox inactive, DT40 TDP1 no CPT -7.6% and KB-3-1 cytotox inactive.
COc1ccc(CN2CCC[C@]3(N[C@H](c4ccccc4)[C@@H]4C(=O)N(Cc5ccccc5)C(=O)[C@@H]43)C2=O)cc1 was read as TDP1 cell CPT inconclusive, HT1080-NT tox -0.8%, HT1080 IDH1KD tx 15.8%, KB-V1 cytotox inactive, DT40 TDP1 no CPT 18.4µM* and KB-3-1 cytotox inactive.
Cc1cc(NC(=O)CSc2nc3c([nH]c4ccccc43)c(=O)n2-c2cccc(Cl)c2)no1 was read as TDP1 cell CPT inconclusive, KB-V1 cytotox inactive, DT40 TDP1 no CPT inconclusive and KB-3-1 cytotox inactive.
Screening O=C(COc1ccccc1Cl)N1CCN(c2ccc([N+](=O)[O-])c(N3CCCCC3)c2)CC1 returned TDP1 cell CPT inconclusive, HT1080-NT tox -1.8%, HT1080 IDH1KD tx 18.0%, KB-V1 cytotox 20.6µM*, DT40 TDP1 no CPT 23.1µM* and KB-3-1 cytotox inactive.
`O=S1(=O)NC2c3ccccc3CC2O1` (centres undefined) gave TDP1 cell CPT 11.6µM*, HT1080-NT tox -2.6%, HT1080 IDH1KD tx -0.1%, KB-V1 cytotox inactive, DT40 TDP1 no CPT inconclusive and KB-3-1 cytotox inactive.
Screening COc1ccccc1C1CC(c2c(-c3ccccc3)c3cc(Cl)ccc3[nH]c2=O)=NN1S(C)(=O)=O (centres undefined) returned TDP1 cell CPT 25.9µM*, HT1080-NT tox 25.9µM*, HT1080 IDH1KD tx inconclusive, KB-V1 cytotox inconclusive, DT40 TDP1 no CPT 29.1µM* and KB-3-1 cytotox inconclusive.
`COc1ccc(CCN2C(=O)CN(Cc3ccccc3)CC2=O)cc1OC` gave TDP1 cell CPT 4.1%, HT1080-NT tox 16.5%, HT1080 IDH1KD tx 9.5%, KB-V1 cytotox 6.51µM*, DT40 TDP1 no CPT -1.9% and KB-3-1 cytotox inactive.
For Cc1oc2ccc(O)c(CN3CCCC3)c2c1C(=O)Nc1cccc(Cl)c1C the results were TDP1 cell CPT 16.4µM*, KB-V1 cytotox inactive, DT40 TDP1 no CPT 20.6µM* and KB-3-1 cytotox inactive.
For C(=N\Nc1nc(N2CCCC2)nc(N2CCCC2)n1)/c1ccccc1OCc1ccccc1 the results were TDP1 cell CPT inconclusive, HT1080-NT tox -8.6%, HT1080 IDH1KD tx -7.8%, KB-V1 cytotox inactive, DT40 TDP1 no CPT inconclusive and KB-3-1 cytotox inactive.
For CC1CCn2c(nc3cc(C(=O)NCc4ccc(F)cc4)ccc32)C1 (centres undefined) the results were TDP1 cell CPT -23.9% and DT40 TDP1 no CPT inconclusive.
Screening Cc1ccc(S(=O)(=O)Nc2ccc(C(=O)NCCCn3ccnc3)cc2)cc1[N+](=O)[O-] returned TDP1 cell CPT -1.9%, HT1080-NT tox 6.2%, HT1080 IDH1KD tx 6.6%, KB-V1 cytotox inactive, DT40 TDP1 no CPT 27.6% and KB-3-1 cytotox inactive.
CCCCNC(=O)C(=O)Nc1ccc2c(c1)N(S(=O)(=O)c1cccs1)CCC2 was read as TDP1 cell CPT 2.59µM*, HT1080-NT tox inconclusive, HT1080 IDH1KD tx 8.2µM*, KB-V1 cytotox 2.31µM*, DT40 TDP1 no CPT 1.84µM* and KB-3-1 cytotox 2.06µM*.
